# In all, about 5,500 compounds went through this assay and about 2,000 (36%) were called active. Roughly 18% stayed inconclusive and do not appear here. This is one part of the list. A number with no mark means an inactive call. No stated cut-off is given here; in the data, active means normalized growth mostly below about 0.91 (no sharp cut-off); inconclusive means no clear call, values can overlap the other calls; inactive means mostly above about 0.92.
# Assay: chemical genetic growth profiling, strain panel (AID 1159580);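 further: tested at 20 µM; growth read once vehicle control cultures reached saturation at 30 °C; 1 = growth at the plate median or of vehicle wells; lower values mean less growth of the strain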
# Conditions: S. cerevisiae deletion strains, growth OD
# [1] = locus YAL040C, strain CLN3, hits give low values
# [2] = locus YDR150W, strain NUM1, hits give low values
# [3] = locus YDR363W, strain ESC2, hits give low values
# [4] = locus YER002W, strain NOP16, hits give low values
# [5] = locus YJR075W, strain HOC1, hits give low values
# [6] = locus YMR307W, strain GAS1, hits give low values
# [7] = locus YNL128W, strain TEP1, hits give low values
# [8] = locus YNL175C, strain NOP13, hits give low values
# [9] = locus YNL197C, strain WHI3, hits give low values
# [10] = locus YNL224C, strain SQS1, hits give low values
# [11] = locus YOR083W, strain WHI5 (second series), hits give low values
# [12] = locus YCL061C, strain MRC1 (second series), hits give low values
# [13] = locus YGR078C, strain PAC10, hits give low values
# [14] = locus YPL055C, strain LGE1, hits give low values
# [15] = locus YNL322C, strain KRE1, hits give low values
# [16] = locus YAL013W, strain DEP1, hits give low values
# [17] = locus YNL153C, strain GIM3, hits give low values
# [18] = locus YHR030C, strain SLT2, hits give low values
# [19] = locus YHR079C, strain IRE1, hits give low values
# [20] = locus YJL095W, strain BCK1, hits give low values
# [21] = locus YJR066W, strain TOR1, hits give low values
# [22] = locus YLR113W, strain HOG1, hits give low values
# [23] = locus YNL183C, strain NPR1, hits give low values
# [24] = locus YOR231W, strain MKK1, hits give low values
# [25] = locus YPL256C, strain CLN2, hits give low values
structure (smiles),measurement,setting,value
Nc1ncnc2c1ncn2C1CCCC1,normalized growth,[1],1.01
same,normalized growth,[2],1
same,normalized growth,[3],1.02
same,normalized growth,[4],1.01
same,normalized growth,"locus YGR229C, strain SMI1, hits give low values",1.02
same,normalized growth,[5],1.04
same,normalized growth,[6],1.01
same,normalized growth,[7],1.03
same,normalized growth,[8],1.01
same,normalized growth,[9],1.01
same,normalized growth,[10],1.03
same,normalized growth,[11],1.01
same,normalized growth,"locus YPL241C, strain CIN2, hits give low values",1.01
Nc1ncnc2c1c(-c1ccc(Oc3ccccc3)cc1)cn2C1CCCC1,normalized growth,[1],0.94
same,normalized growth,[12],1.01
same,normalized growth,[3],1.02
same,normalized growth,[4],1.02
same,normalized growth,[13],0.934
same,normalized growth,[5],1.02
same,normalized growth,[8],1.01
same,normalized growth,[9],1.1
same,normalized growth,[10],0.952
same,normalized growth,[11],0.838 (active)
same,normalized growth,[14],0.989
C[C@@H]1O[C@@H](O[C@H]2C[C@@H](O)[C@]3(CO)[C@@H]4C(CC[C@]3(O)C2)[C@@]2(O)CC[C@H](C3COC(=O)C3)[C@@]2(C)C[C@H]4O)[C@H](O)[C@H](O)[C@H]1O (stereo not given in full),normalized growth,[1],0.998
same,normalized growth,[12],1
same,normalized growth,[2],0.996
same,normalized growth,[3],1
same,normalized growth,[4],0.996
same,normalized growth,[13],1.01
same,normalized growth,[6],1.01
same,normalized growth,[8],0.98
same,normalized growth,[9],1
same,normalized growth,[10],0.974
same,normalized growth,[15],1.01
same,normalized growth,[11],1.05
same,normalized growth,[14],1.01
N=C(N)SCCc1ccc(CCSC(=N)N)cc1,normalized growth,[16],1.01
same,normalized growth,[1],1
same,normalized growth,[12],0.996
same,normalized growth,[2],1
same,normalized growth,[3],1.04
same,normalized growth,[4],0.996
same,normalized growth,[5],0.987
same,normalized growth,[17],0.964
same,normalized growth,[8],1
same,normalized growth,[9],1.03
same,normalized growth,[10],1.02
same,normalized growth,[15],1
same,normalized growth,[11],0.995
same,normalized growth,[14],1.02
N=C(N)SCCN,normalized growth,[16],1.06
same,normalized growth,"locus YAL021C, strain ccr4, hits give low values",0.98
same,normalized growth,"locus YAL026C, strain drs2, hits give low values",1
same,normalized growth,"locus YAL030W, strain snc1, hits give low values",1.01
same,normalized growth,[1],1.05
same,normalized growth,"locus YBL061C, strain skt5, hits give low values",1.01
same,normalized growth,"locus YBR009C, strain hhf1, hits give low values",1
same,normalized growth,"locus YBR023C, strain chs3, hits give low values",1
same,normalized growth,"locus YBR171W, strain sec66, hits give low values",1.01
same,normalized growth,"locus YBR231C, strain swc5, hits give low values",0.992
same,normalized growth,"locus YBR279W, strain paf1, hits give low values",0.998
same,normalized growth,"locus YCL011C, strain gbp2, hits give low values",1.01
same,normalized growth,"locus YCL016C, strain dcc1, hits give low values",0.999
same,normalized growth,[12],0.995
same,normalized growth,"locus YCL061C, strain MRC1, hits give low values",1.01
same,normalized growth,"locus YCL069W, strain vba3, hits give low values",1.01
same,normalized growth,"locus YCR088W, strain abp1, hits give low values",1
same,normalized growth,"locus YDL005C, strain med2, hits give low values",0.997
same,normalized growth,"locus YDL040C, strain nat1, hits give low values",0.998
same,normalized growth,"locus YDR001C, strain nth1, hits give low values",1.01
same,normalized growth,"locus YDR069C, strain doa4, hits give low values",0.999
same,normalized growth,"locus YDR137W, strain rgp1, hits give low values",1
same,normalized growth,[2],1.02
same,normalized growth,"locus YDR159W, strain sac3, hits give low values",0.995
same,normalized growth,"locus YDR195W, strain ref2",0.941
same,normalized growth,"locus YDR297W, strain sur2, hits give low values",1.01
same,normalized growth,"locus YDR334W, strain swr1, hits give low values",1
same,normalized growth,"locus YDR335W, strain msn5, hits give low values",1
same,normalized growth,"locus YDR392W, strain spt3, hits give low values",0.856
same,normalized growth,"locus YEL003W, strain gim4, hits give low values",1.01
same,normalized growth,"locus YEL037C, strain rad23, hits give low values",0.996
same,normalized growth,"locus YEL061C, strain CIN8 (second series), hits give low values",1
same,normalized growth,[4],0.986
same,normalized growth,"locus YER015W, strain faa2, hits give low values",1.01
same,normalized growth,"locus YER016W, strain bim1, hits give low values",1
same,normalized growth,"locus YER111C, strain swi4, hits give low values",1
same,normalized growth,"locus YER155C, strain BEM2 (second series), hits give low values",0.985
same,normalized growth,"locus YFR010W, strain ubp6, hits give low values",1.01
same,normalized growth,"locus YGL167C, strain pmr1, hits give low values",1.01
same,normalized growth,"locus YGL173C, strain kem1, hits give low values",1
same,normalized growth,"locus YGL227W, strain vid30, hits give low values",1
same,normalized growth,"locus YGL240W, strain doc1, hits give low values",0.985
same,normalized growth,"locus YGL253W, strain hxk2, hits give low values",1.01
same,normalized growth,[13],0.994
same,normalized growth,"locus YHR013C, strain ard1, hits give low values",0.969
same,normalized growth,"locus YHR027C, strain rpn1, hits give low values",1.01
same,normalized growth,[18],1.07
same,normalized growth,[19],1.07
same,normalized growth,"locus YHR142W, strain chs7, hits give low values",1.01
same,normalized growth,"locus YJL092W, strain hpr5, hits give low values",0.998
same,normalized growth,"locus YJL095W, strain BCK1 (second series), hits give low values",0.998
same,normalized growth,[20],1.04
same,normalized growth,"locus YJL115W, strain asf1, hits give low values",0.99
same,normalized growth,"locus YJL129C, strain trk1, hits give low values",1.03
same,normalized growth,"locus YJL154C, strain vps35, hits give low values",0.997
same,normalized growth,"locus YJL164C, strain tpk1, hits give low values",1.01
same,normalized growth,"locus YJL166W, strain qcr8, hits give low values",1.01
same,normalized growth,"locus YJL187C, strain SWE1, hits give low values",1
same,normalized growth,[21],0.976
same,normalized growth,[5],1.01
same,normalized growth,"locus YKL160W, strain elf1, hits give low values",0.996
same,normalized growth,"locus YKR026C, strain gcn3, hits give low values",1
same,normalized growth,"locus YKR091W, strain srl3, hits give low values",1
same,normalized growth,"locus YLL001W, strain dnm1, hits give low values",0.999
same,normalized growth,"locus YLL026W, hits give low values",0.999
same,normalized growth,"locus YLL041C, strain sdh2, hits give low values",1
same,normalized growth,"locus YLR027C, strain aat2, hits give low values",1.01
same,normalized growth,[22],1.03
same,normalized growth,"locus YLR221C, strain rsa3, hits give low values",1
same,normalized growth,"locus YLR258W, strain gsy2, hits give low values",1
same,normalized growth,"locus YLR262C, strain YPT6 (second series), hits give low values",0.991
same,normalized growth,"locus YLR320W, strain mms22, hits give low values",0.997
same,normalized growth,"locus YLR342W, strain FKS1, hits give low values",1.01
same,normalized growth,"locus YLR357W, strain rsc2, hits give low values",0.833 (active)
same,normalized growth,"locus YLR370C, strain arc18, hits give low values",1.01
same,normalized growth,"locus YLR384C, strain iki3, hits give low values",1
same,normalized growth,"locus YML120C, strain ndi1, hits give low values",0.999
same,normalized growth,"locus YMR058W, strain fet3, hits give low values",1
same,normalized growth,"locus YMR125W, strain sto1, hits give low values",0.993
same,normalized growth,"locus YMR129W, hits give low values",1.02
same,normalized growth,"locus YMR205C, strain PFK2, hits give low values",1.01
same,normalized growth,"locus YMR231W, strain pep5, hits give low values",0.998
same,normalized growth,"locus YMR263W, strain SAP30, hits give low values",1.01
same,normalized growth,[6],1.02
same,normalized growth,"locus YNL071W, strain lat1, hits give low values",1
same,normalized growth,[7],0.987
same,normalized growth,[17],1
same,normalized growth,[8],0.991
same,normalized growth,[23],0.989
same,normalized growth,[9],0.992
same,normalized growth,"locus YNL209W, strain ssb2, hits give low values",1.01
same,normalized growth,[10],1.01
same,normalized growth,"locus YNL248C, strain rpa49, hits give low values",1.01
same,normalized growth,"locus YNL322C, strain KRE1 (second series), hits give low values",0.998
same,normalized growth,"locus YNR049C, strain mso1, hits give low values",1
same,normalized growth,"locus YOR001W, strain rrp6, hits give low values",0.995
same,normalized growth,"locus YOR070C, strain gyp1, hits give low values",0.989
same,normalized growth,"locus YOR080W, strain dia2, hits give low values",0.996
same,normalized growth,[11],0.997
same,normalized growth,"locus YOR083W, strain WHI5, hits give low values",0.995
same,normalized growth,"locus YOR106W, strain vam3, hits give low values",1.04
same,normalized growth,[24],1.05
same,normalized growth,"locus YOR265W, strain rbl2, hits give low values",1.01
same,normalized growth,"locus YOR270C, strain vph1, hits give low values",1.06
same,normalized growth,"locus YOR290C, strain snf2, hits give low values",0.956
same,normalized growth,"locus YPL051W, strain arl3, hits give low values",0.994
same,normalized growth,[14],1.01
same,normalized growth,"locus YPL078C, strain atp4, hits give low values",1.01
same,normalized growth,"locus YPL106C, strain sse1, hits give low values",1
same,normalized growth,"locus YPL240C, strain hsp82, hits give low values",1.02
same,normalized growth,[25],1.12
CN(C)CCCSC(=N)N,normalized growth,[18],0.951
same,normalized growth,[19],0.968
same,normalized growth,[20],0.963
same,normalized growth,[21],0.903
same,normalized growth,[22],0.982
same,normalized growth,[23],0.92
same,normalized growth,[24],0.966
same,normalized growth,[25],0.978
